Shiga toxin inh = A qHTS for Small Molecule Inhibitors of Shiga Toxin. 290,000 tested, 9.2% active. inhibition, % at 38.7 µM. AID 2315, 2010. Vero cells, Shiga toxin protein synthesis inhibition reporter; in the data active = inhibition mostly above about 28%, no sharp cut-off; inactive = mostly below about 43%; note: 0% is about no effect
Pf growth 96h = Primary qHTS for delayed death inhibitors of the malarial parasite plastid, 96 hour incubation; 320,000 tested, 6.9% active; Potency, µM (doses to about 28.7 µM), for the others: top-dose activity change, negative = inhibition, most hits filed as inhibitors; P. falciparum luciferase reporter growth, 96 h; note: potency is the fitted concentration of half-maximal effect; % is set by controls: 0 for no effect and ±100 for the full control effect
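Luminescence readout: decreased luciferase signal marks inhibited growth of reporter-expressing P. falciparum in infected red cells (2% hematocrit, 0.05% parasitemia final), exposed to compound two generations (96 h, 37 C, 5% CO2).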
Pf growth 48h = Primary qHTS for delayed death inhibitors of the malarial parasite plastid, 48 hour incubation | P. falciparum luciferase growth in erythrocytes, 48 h | Potency, µM (highest dose often 28.7 µM), for the others: at the highest dose activity change, negative = inhibition, usual class: inhibitors | 310,000 tested, 5.9% active | AID 504832, 2011; note: potency is the fitted concentration of half-maximal effect; % is set by controls: 0 for no effect and ±100 for the full control effect
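In quantitative HTS format, infected erythrocytes bearing luciferase-reporter parasites were treated for a single generation at 37 C. Luminescence after adding detection reagent served as the growth measure.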
HCMV antiviral = qHTS Assay for inhibitors of the human cytomegalovirus (HCMV) | HFF cells, HCMV-luciferase reporter, 72 h; active compounds read low | activity change, negative = inhibition, % at 57.5 µM | 410,000 tested, 4.5% active; in the data active = activity change below about -60%; inconclusive = no clear call, values can overlap the other calls; inactive = above about -39%; note: % is set by controls: 0 for no effect and ±100 for the full control effect
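Human foreskin fibroblasts infected with luciferase-reporter HCMV at MOI 1 PFU/cell, compounds at two doses. Luciferase measured 72 h post infection; normalized to buffer-only basal and Salinomycin (10uM) controls.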
Cycloheximide cs = Cycloheximide Counterscreen for Small Molecule Inhibitors of Shiga Toxin; cell reporter, cycloheximide protein synthesis inhibition counterscreen; AID 2314, 2010; max response, %; 300,000 tested, 12% active; in the data active = max response mostly above about 13%, no sharp cut-off; inactive = mostly below about 14%; note: read at 38.3 µM for the half of the compounds with a filed dose; 0% is about no effect
* marks the source's active call; other numbers are inactive results; i = inactive; ? = inconclusive; / = no result given. Most compounds without a hit are left out; they make up all but 20% or so of the library. Unless noted, calls come from the whole dose curve; as a rule, active = well fitted inhibition curve with a large enough effect; inconclusive = small, poorly fitted or top-dose-only effect, or another doubt; inactive = no such curve, though single readings can be large or run the other way.

SMILES	Shiga toxin inh	Pf growth 96h	Pf growth 48h	HCMV antiviral	Cycloheximide cs
Cn1c(N)c(C(=O)COC(=O)/C=C/c2ccc(F)cc2)c(=O)n(C)c1=O	/	?	?	-4.0	/
CCN(CCCNC(=O)CSc1cc(=O)n(CC)c2ccccc12)c1ccccc1	/	/	/	0.9	/
CN(Cc1ccccc1)C(=O)[C@H]1CCC(=O)N1Cc1ccco1	-16.1	/	-6.2%	-7.1	-3.0
Cc1ccc(-c2nn(-c3ccccc3)cc2/C=N/NS(=O)(=O)c2ccccc2)cc1	39.4	?	?	3.6	36.1*
CC(=O)N/C(N)=N/c1nc2cc(C)ccc2o1	63.4*	273.9%	214.0%	22.3	36.8*
COc1ccc(C(=Cc2cc(OC)c(OC)cc2[N+](=O)[O-])C(=O)O)cc1	/	/	/	-99.0*	/
COc1ccc(O)c(/C=N/NC(=O)c2ccc(CSc3nc(C)cc(C)n3)cc2)c1	70.6*	?	?	-89.6*	61.2*
CNC(=O)C1CC(=O)N(c2ccc(OCC(=O)Nc3ccc(OC)cc3)cc2)C1 (configuration not stated)	/	?	-2.3%	-2.8	/
CCc1ccccc1NC(=O)CSc1nnc(-c2cc(OC)c(OC)c(OC)c2)o1	/	/	/	11.1	/
C/C(=N\NC(=O)c1cc(Br)ccc1O)c1cccs1	125.9*	-1.7%	177.1%	13.7	37.1*
Cc1ccc(S(=O)(=O)N(Cc2ccccc2)c2ccccc2C(=O)Nc2ccccc2C(=O)NCc2ccco2)cc1	54.8*	?	10.4µM*	?	31.4*
CCCCn1c(NC(=O)c2ccc(Br)o2)c(C(=O)OCC)c2nc3ccccc3nc21	6.6	-100.8%	?	-71.1*	3.6
Cc1ccc(/C=C2/SC(=S)N(CCC(=O)N3CCN(C)CC3)C2=O)cc1	7.9	11.7µM*	?	-74.1*	-3.0
O=C(O)CCC(=O)NNC(=O)c1cccs1	16.7	34.1%	7.6%	17.1	18.2*
O=[N+]([O-])c1oc2ccc3ccccc3c2c1CCO	/	/	/	-101.7*	/
CCOC(=O)c1sc(=NC(=O)c2ccc(Cl)s2)n(C)c1C	58.8*	154.6%	126.2%	12.3	31.1*
CC(Cc1ccccc1Sc1ccccc1O)N(C)C (configuration not stated)	-19.4	3.7µM*	/	15.3	-8.6
CCOC(=O)c1ccc(NC(=O)C(CC)Sc2nnc3c4ccccc4n(C)c3n2)cc1 (configuration not stated)	/	/	/	71.0	/
Cc1cc[n+]2c3c(cccc13)CCC2	-13.2	/	3.7µM*	63.3	-1.0
CC(=O)Nc1cccc(C(=O)N2CCN(S(=O)(=O)Cc3ccccc3)CC2)c1	/	/	/	-7.9	/
Cc1cc(C)n(-c2ccc(NC(=O)C3CCCCN3C(=O)c3sccc3C)cc2)n1 (configuration not stated)	-24.5	14.7µM*	-11.3%	16.6	3.9
O=C(NC(=O)c1ccccc1F)OCc1ccc(Cl)cc1Cl	69.3*	-15.7%	22.9%	3.7	26.4*
Cc1ccc2cc(CN(CCN3CCOCC3)Cc3nnnn3Cc3ccco3)c(=O)[nH]c2c1C	3.0	?	-14.8%	-17.5	-5.5
CCN(CC)CCNCC(=O)Nc1ccc(Cl)cc1C(=O)c1ccccc1	-3.5	?	/	29.6	-2.9
N#Cc1cccc(OC(=O)C2CCN(C(=O)c3ccc(F)cc3)CC2)c1	/	/	/	32.2	/
SMILES	Shiga toxin inh	Pf growth 96h	Pf growth 48h	HCMV antiviral	Cycloheximide cs
CC(C)(C)NC(=O)CCN(/N=C/c1ccccc1)C1=NS(=O)(=O)c2ccccc21	-3.2	?	?	-30.3	-1.4
COc1ccc(Cn2nnnc2C(c2ccc(F)cc2)N2CCN(C3CCCC3)CC2)cc1 (configuration not stated)	-14.1	0.0%	?	38.0	-2.7
Cc1occc1C(=O)N1CCN(C(c2ccccc2)c2ccccc2)CC1	7.3	-1.9%	1.31µM*	78.5	5.0
CCc1ccc(C2C(C(C)=O)=C(C(=O)OC)Nc3nnnn32)cc1 (configuration not stated)	-3.1	5.22µM*	-16.8%	-14.2	1.0
Cc1ccc(NC(=O)CN2CCC(NC(=O)Cc3ccccc3)CC2)c(C)c1	-17.1	?	4.7%	?	-3.7
Cc1ccc(/C=C2\SC(=S)N(CCC(=O)NNC(=O)c3ccncc3)C2=O)cc1	3.1	-10.3%	38.8%	16.2	-1.6
CCOc1ccc(NC(=O)c2ccc(S(=O)(=O)N(C)C)cc2)cc1	-3.6	?	-10.6%	-28.8	12.0
N#Cc1ccc(CSc2nnc(-c3c[nH]c4ccccc34)n2-c2ccccc2)cc1	1.5	?	?	-64.3*	-1.9
CC(=O)/C(=N/Nc1ccccc1)Sc1nnc(C(O)c2ccccc2)n1-c1ccccc1 (configuration not stated)	-14.6	?	-17.2%	-8.2	-2.9
CCC(C)(C)NC(=O)C(c1ccncc1)N(Cc1cccs1)C(=O)Cn1nnc2ccccc21 (configuration not stated)	19.5	11.7µM*	?	18.6	-0.6
Cc1ccc(-c2csc(/C(C#N)=C/c3ccccc3Cl)n2)cc1	/	/	/	83.1	/
COc1ccc(N(CC(=O)NCc2ccccn2)S(=O)(=O)c2ccccc2[N+](=O)[O-])c(OC)c1	32.0	34.5%	-17.9%	-16.9	0.4
Cc1ccc(NC(=S)N/N=C2\CCCCC2C)cc1 (configuration not stated)	95.0*	-19.0%	17.6%	-3.2	43.5*
CCCCNC(=S)NNC(=O)c1c(C)nc2ccccn12	-6.0	9.7%	24.8%	33.4	5.6
COc1ccc(C(CNC(=O)CNC(=O)c2ccccc2)N2CCCC2)cc1 (configuration not stated)	/	?	?	0.0	/
O=c1[nH]c2ccc(NCc3ccc(OCc4ccccc4Cl)cc3)cc2[nH]1	23.0	19.9%	11.1%	-34.5	23.5*
CN(C)c1ccc(-[n+]2c(-c3ccccc3)cc(-c3ccccc3)cc2-c2ccccc2)cc1	-33.1	?	?	-98.9*	-12.3
O=C(CCC(=O)Nc1cc(C(F)(F)F)ccc1Cl)N/N=C\c1cc([N+](=O)[O-])ccc1O	-6.4	265.9%	13.1µM*	23.4	-3.3
CCCOC(=O)c1ccc(NC(=O)C2C3CCC(C3)C2C(=O)O)cc1 (configuration not stated)	20.3*	59.3%	77.9%	-9.3	46.7*
CC(=O)N1c2ccc(S(=O)(=O)N3CCCC(C(=O)Nc4ccc(C)cc4)C3)cc2CC1C (configuration not stated)	/	/	/	-33.4	/
COc1cnc(-c2ccccc2)nc1Oc1cccc(C)c1C	-14.4	-0.6%	-12.1%	9.6	-2.8
CCOc1ccc(NC(=O)CSc2nnc(C34CC5CC(CC(C5)C3)C4)n2C)cc1	-10.9	-11.7%	/	-16.9	-1.5
CC(=O)c1ccc(S(=O)(=O)Nc2ccc(C(=O)N(C)CC(=O)Nc3cccc(C)c3C)cc2)cc1	/	?	?	-37.1	/
COc1cc(OC)cc(C(=O)NC(c2ccccc2)c2ccccc2)c1	-19.4	11.7µM*	?	-24.9	-1.3
O=S(=O)(NCC1CCCO1)c1ccc(-c2ccc(S(=O)(=O)NCC3CCCO3)cc2)cc1 (configuration not stated)	-26.1	-12.8%	-12.2%	-93.2*	-1.3
Cc1csc(NC(=O)Cc2nn(C)c(=O)c3ccccc23)n1	13.2	86.8%	/	?	11.1

Screens as filed in PubChem.
